Data taken from the supplement of paper PMC6555819.

What was measured:
Assay in all cases: PBM binding z-score (relative to random genomic background probes); higher = stronger binding; sequences stand for … in GC…GCGATTGACAGCGTAGAATGAAGG
[1] = system: RARb homodimer (NR concentration 270 nM)
How it was run: (§1)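 Binding buffer was PBS pH 7.4 with 2% milk, 0.02% Triton X-100, 1 mM DTT, 0.2 mg/mL BSA and 0.4 mg/ml salmon testes DNA. In it, ligand-free nuclear receptor dimers were incubated 1 h on custom Agilent 4×180K protein-binding microarrays carrying double-stranded probes. Antibodies against each partner (one per run) detected binding, and z-scores were calculated against random background probes after regression normalization of scanned fluorescence.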

[2] = system: RARg:RXRa (NR concentration 270 nM, RXRa partner concentration 90 nM)
How it was run: as §1

[3] = system: RARg homodimer (NR concentration 270 nM)
How it was run: as §1

[4] = system: RXRa DBDmut IVT, anti-RXR (DBD mutation: RXRa K156A/R161A, NR concentration 90 nM)
How it was run: as §1

[5] = system: RXRa homodimer (NR concentration 180 nM)
How it was run: as §1

[6] = system: THRa:RXRa (NR concentration 90 nM, RXRa partner concentration 90 nM)
How it was run: as §1

[7] = system: THRa homodimer (NR concentration 90 nM)
How it was run: as §1

[8] = system: VDR homodimer (NR concentration 270 nM)
How it was run: as §1

Sequence | PBM binding z-score [1] | PBM binding z-score [2] | PBM binding z-score [3] | PBM binding z-score [4] | PBM binding z-score [5] | PBM binding z-score [6] | PBM binding z-score [7] | PBM binding z-score [8]
ATCTCTAGGTAATACTCAGTTCAGTGAAGAACGC | 1.14 | 0.732 | 0.671 | 0.98 | 0.582 | 1.37 | 1.33 | 1.89
TAGCCTAGGTCATTCAGGGACCAGTATAGAAAGC | 2.63 | 3.94 | 4.11 | 1.43 | 2.72 | 4.26 | 0.615 | 1.19
TCTAGTAGATCAAGCAGGTTAAGAAAGCCTGAGT | -0.158 | -0.256 | -0.373 | 0.554 | 0.16 | 0.0974 | -0.707 | -0.397
ATCTCTAGGTACAGATAGTTCAGTGAATGCAAAT | 0.913 | 0.74 | 0.847 | 1.17 | 0.198 | 0.432 | 0.0409 | 1.65
TAGCCTAGGTCAATGGGCCAGTATAGTACGCATC | 3.07 | 3.64 | 4.52 | 0.537 | 2.12 | 2.16 | 0.256 | 0.391
TGTCAAAGTTCAAAGGTAAAGTAAGTATCCACAC | 3.74 | 6.33 | 6.06 | 4.16 | 7 | 3.08 | -0.134 | 3.53
CCTCTGAGGACAGAAGGTCAGAGCTGTCCGCTTT | 3.74 | 3.76 | 3.58 | 1.08 | 2 | 3.4 | 1.58 | 0.647
CGTCAAAGTTCAACTAAGGTACCGTAAAGCACGC | 4.34 | 5.81 | 6.61 | 4.77 | 5.35 | 4.81 | 0.671 | 4.06
AGTCAAAGTTCAGGACGAGGCAACGTAAAGCACG | 2.9 | 3.86 | 4.55 | 3.06 | 2.86 | 2.76 | 0.753 | 1.61
TCGTATAGGTAAAGGTGAAAGTCGAACGATATGA | 1.77 | 1.52 | 1.35 | 0.714 | 2.12 | 1.24 | -0.212 | 0.0316
TCTAGCAGGCCAGAGGGACACTCAAGAGGTACGG | 0.146 | -0.0485 | 0.179 | -0.19 | 0.112 | -0.54 | -0.905 | -0.834
TCTCGGAGGACACGAAAGGTCAGAGTTCGACATC | 5.05 | 5.04 | 5.71 | 1.45 | 5.12 | 3.77 | 1.57 | 3.65
TAGCCTAGGTCATTGGGCCAGTACAGTACGCATC | 3.02 | 3.95 | 4.57 | 1.77 | 3.3 | 2.91 | 0.878 | 1.28
ACTTTCGGGTCAACGAGGTTATAGCACGCGTATA | 3.85 | 5.69 | 5.44 | 3.12 | 6.2 | 4.62 | 3.51 | 4.05
CCTACTAGGCCAAAGGTCATTGATTCCAATGCTC | 4.84 | 6.22 | 5.49 | 2.06 | 6.88 | 3.67 | 1.45 | 2.65
CCAACTAGGTCAAGGTCAAAGTCGGTTTGTGCCA | 5.31 | 6.08 | 6.54 | 3.17 | 5.72 | 4.33 | 4.25 | 4.39
ATCTCTAGGTAAGACTGAGTTCAGTGAAGAACGC | 1.05 | 0.569 | 0.377 | 1.38 | 0.265 | 1.25 | 0.797 | 3.47
